According to the supplement of paper PMC11732987, “Enantioselective OTUD7B fragment discovery through chemoproteomics screening and high-throughput optimisation” (Communications Chemistry, 2025):

Tests used:
Assay in all cases: log2 ratio of Biotin-Ahx-Ub-VS probe labelling (fragment/DMSO); higher = less target engagement (more negative = stronger competition), active = hit call of the paper (q ≤ 0.05, log2 ratio ≤ -1)
Settings in all cases: compound concentration: 200 uM; treatment time: 3 h
USP34 = USP34 (UniProt Q70CQ2)
Chain of USP34 (Q70CQ2 whole entry, the tested form may be a part): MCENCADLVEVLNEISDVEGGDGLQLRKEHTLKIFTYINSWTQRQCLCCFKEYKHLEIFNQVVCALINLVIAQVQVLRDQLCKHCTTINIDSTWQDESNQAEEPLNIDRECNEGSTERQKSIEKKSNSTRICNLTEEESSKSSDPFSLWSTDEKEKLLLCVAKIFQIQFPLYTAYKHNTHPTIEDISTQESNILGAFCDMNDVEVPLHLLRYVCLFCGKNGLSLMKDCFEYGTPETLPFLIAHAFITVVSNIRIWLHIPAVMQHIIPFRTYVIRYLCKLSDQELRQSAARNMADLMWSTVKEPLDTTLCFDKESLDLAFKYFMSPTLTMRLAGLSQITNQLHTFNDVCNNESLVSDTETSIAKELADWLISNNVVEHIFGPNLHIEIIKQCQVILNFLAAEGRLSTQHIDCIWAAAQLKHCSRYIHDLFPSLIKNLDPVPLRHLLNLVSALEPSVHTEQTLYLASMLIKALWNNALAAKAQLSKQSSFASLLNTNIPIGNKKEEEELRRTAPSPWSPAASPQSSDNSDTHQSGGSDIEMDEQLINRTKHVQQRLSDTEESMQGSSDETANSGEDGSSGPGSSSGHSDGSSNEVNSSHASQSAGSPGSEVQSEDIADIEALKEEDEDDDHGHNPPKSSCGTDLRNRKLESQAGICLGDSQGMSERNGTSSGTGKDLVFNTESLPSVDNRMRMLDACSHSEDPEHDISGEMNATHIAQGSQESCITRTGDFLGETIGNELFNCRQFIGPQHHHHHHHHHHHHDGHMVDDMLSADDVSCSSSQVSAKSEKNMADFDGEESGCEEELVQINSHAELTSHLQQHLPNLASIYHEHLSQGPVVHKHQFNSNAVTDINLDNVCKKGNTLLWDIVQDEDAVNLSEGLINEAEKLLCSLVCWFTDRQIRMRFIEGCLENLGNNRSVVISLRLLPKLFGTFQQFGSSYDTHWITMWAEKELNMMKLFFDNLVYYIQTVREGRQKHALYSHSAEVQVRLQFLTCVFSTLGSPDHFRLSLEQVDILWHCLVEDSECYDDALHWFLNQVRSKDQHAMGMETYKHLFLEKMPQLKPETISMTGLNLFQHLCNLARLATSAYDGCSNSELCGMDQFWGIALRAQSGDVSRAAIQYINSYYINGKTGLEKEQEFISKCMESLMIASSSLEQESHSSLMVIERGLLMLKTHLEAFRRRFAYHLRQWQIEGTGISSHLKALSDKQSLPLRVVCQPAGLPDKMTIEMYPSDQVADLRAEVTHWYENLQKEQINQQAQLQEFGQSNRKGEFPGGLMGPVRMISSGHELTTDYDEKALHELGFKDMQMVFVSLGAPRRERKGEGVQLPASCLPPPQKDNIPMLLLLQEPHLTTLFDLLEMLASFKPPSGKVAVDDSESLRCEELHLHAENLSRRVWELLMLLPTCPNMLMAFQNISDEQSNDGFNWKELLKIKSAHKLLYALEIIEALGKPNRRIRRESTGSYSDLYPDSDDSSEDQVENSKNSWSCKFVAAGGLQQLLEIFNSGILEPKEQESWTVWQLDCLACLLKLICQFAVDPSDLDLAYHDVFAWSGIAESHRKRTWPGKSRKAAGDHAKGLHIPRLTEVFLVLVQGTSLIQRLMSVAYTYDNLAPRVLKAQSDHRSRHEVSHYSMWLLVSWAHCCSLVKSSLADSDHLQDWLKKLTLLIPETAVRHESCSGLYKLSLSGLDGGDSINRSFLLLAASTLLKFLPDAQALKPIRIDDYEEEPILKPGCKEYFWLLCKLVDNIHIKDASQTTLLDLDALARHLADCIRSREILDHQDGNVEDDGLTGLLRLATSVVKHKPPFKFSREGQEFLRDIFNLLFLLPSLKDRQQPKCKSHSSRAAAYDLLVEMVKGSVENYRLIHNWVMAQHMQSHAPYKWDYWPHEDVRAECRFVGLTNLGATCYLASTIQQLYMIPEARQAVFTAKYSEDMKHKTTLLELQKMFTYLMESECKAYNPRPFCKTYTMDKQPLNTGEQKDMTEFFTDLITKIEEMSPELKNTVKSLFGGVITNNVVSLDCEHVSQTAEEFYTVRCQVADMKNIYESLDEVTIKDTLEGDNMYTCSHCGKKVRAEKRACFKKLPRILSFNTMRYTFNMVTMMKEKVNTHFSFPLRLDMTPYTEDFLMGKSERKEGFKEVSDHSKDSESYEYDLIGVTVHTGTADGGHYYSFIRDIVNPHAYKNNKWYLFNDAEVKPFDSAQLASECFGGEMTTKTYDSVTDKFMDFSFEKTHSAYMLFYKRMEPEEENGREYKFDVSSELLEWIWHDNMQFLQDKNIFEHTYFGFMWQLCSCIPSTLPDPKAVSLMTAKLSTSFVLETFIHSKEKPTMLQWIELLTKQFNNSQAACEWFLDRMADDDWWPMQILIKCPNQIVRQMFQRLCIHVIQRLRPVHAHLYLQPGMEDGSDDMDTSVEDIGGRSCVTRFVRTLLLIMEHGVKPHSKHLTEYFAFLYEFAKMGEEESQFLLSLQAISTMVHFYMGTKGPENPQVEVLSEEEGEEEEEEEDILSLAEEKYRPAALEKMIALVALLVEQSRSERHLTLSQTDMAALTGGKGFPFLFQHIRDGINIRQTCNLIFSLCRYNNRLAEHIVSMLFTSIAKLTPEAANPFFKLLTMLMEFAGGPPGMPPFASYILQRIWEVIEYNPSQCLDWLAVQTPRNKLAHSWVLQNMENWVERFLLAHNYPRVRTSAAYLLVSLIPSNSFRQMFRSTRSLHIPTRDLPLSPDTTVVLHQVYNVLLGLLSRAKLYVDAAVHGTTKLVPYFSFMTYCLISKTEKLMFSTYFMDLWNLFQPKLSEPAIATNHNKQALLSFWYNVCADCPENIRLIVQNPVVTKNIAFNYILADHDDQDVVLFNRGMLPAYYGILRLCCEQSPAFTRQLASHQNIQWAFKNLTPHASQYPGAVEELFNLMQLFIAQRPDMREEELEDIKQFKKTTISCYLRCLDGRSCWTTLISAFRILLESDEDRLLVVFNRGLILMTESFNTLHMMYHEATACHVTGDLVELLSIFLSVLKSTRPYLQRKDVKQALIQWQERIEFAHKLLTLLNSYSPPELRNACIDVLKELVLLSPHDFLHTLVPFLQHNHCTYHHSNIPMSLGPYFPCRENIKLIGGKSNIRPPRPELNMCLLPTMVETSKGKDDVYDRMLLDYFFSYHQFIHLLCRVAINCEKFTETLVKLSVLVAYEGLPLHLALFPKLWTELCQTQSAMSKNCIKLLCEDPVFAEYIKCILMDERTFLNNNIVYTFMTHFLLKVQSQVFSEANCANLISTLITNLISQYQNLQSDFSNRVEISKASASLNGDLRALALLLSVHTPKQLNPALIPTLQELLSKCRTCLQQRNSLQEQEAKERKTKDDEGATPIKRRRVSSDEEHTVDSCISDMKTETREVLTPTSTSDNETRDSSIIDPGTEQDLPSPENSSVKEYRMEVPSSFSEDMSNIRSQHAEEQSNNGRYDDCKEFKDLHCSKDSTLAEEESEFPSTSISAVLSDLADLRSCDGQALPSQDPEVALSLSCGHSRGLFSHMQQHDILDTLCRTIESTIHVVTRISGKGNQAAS
Outline: (§1)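 Triplicate samples of HEK293T lysate, 495 µg each, received fragment at 200 µM or vehicle for 3 h, followed by Biotin-Ahx-Ub-VS (0.5 µM final) for 1 h. After NeutrAvidin enrichment of labelled DUBs and LysC/trypsin digestion, peptides were run by diaPASEF LC-MS/MS. The values are average log2 fragment/vehicle ratios from global-median-normalised Spectronaut label-free quantities, tested by unpaired t-test on proteins having ≥2 unique peptides.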

USP36 = target: T1, USP36 (UniProt Q9P275)
T1 sequence (whole entry): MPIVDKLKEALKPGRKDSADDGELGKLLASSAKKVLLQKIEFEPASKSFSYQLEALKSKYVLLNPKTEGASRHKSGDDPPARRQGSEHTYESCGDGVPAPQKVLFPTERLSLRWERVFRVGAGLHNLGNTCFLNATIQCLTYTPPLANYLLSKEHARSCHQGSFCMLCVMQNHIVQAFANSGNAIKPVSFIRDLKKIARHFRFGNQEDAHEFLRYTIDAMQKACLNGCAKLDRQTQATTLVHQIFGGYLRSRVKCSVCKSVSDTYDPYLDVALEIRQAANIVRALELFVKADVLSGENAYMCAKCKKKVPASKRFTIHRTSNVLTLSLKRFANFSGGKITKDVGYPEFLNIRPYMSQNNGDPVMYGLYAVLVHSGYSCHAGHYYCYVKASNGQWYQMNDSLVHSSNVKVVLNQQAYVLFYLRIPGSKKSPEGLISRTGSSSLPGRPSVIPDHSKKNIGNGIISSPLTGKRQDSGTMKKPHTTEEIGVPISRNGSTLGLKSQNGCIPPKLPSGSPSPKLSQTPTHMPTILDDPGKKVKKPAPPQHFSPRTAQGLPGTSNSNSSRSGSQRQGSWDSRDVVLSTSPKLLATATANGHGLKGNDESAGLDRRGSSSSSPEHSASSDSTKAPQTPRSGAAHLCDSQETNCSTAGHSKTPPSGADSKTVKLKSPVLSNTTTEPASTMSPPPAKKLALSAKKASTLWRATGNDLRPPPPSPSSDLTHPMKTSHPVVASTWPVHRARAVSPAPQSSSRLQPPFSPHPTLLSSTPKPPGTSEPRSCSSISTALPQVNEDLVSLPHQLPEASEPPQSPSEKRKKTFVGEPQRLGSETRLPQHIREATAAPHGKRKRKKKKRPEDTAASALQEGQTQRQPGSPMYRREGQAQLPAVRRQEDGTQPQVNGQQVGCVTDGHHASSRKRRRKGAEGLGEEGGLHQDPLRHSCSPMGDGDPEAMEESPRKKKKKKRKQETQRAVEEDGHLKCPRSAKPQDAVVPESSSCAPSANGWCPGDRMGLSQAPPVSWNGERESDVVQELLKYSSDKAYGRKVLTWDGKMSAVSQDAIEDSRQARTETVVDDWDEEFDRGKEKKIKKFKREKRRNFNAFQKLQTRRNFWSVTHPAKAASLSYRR
Outline: as §1

USP38 = target: T2, USP38 (UniProt Q8NB14)
T2 sequence (whole entry): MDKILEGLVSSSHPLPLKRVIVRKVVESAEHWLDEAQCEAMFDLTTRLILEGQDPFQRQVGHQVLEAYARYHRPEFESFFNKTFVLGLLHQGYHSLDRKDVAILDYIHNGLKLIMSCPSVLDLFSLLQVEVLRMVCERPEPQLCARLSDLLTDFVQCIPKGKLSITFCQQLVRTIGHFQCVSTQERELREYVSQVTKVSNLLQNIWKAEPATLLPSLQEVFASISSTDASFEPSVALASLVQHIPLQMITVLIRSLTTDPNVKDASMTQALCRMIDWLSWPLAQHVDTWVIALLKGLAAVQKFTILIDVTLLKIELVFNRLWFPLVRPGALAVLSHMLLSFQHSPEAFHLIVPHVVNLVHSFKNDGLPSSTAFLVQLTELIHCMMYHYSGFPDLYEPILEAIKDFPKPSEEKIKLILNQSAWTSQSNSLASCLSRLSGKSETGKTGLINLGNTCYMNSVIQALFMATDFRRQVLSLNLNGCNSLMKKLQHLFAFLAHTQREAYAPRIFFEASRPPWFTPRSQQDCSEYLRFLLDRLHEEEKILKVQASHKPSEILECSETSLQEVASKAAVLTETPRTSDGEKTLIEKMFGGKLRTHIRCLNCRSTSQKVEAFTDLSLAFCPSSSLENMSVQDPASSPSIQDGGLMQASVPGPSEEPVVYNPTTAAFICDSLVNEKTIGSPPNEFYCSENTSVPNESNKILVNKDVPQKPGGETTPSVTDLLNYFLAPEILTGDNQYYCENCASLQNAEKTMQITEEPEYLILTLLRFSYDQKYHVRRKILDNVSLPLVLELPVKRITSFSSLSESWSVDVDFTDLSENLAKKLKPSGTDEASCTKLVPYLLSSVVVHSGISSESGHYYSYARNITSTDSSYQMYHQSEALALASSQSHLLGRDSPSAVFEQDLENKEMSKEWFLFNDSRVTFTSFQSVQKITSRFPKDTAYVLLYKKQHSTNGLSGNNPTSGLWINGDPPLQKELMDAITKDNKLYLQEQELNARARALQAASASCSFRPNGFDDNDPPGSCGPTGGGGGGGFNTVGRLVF
Outline: as §1

USP39 = target: T3, USP39 (UniProt Q53GS9)
T3 sequence (whole entry): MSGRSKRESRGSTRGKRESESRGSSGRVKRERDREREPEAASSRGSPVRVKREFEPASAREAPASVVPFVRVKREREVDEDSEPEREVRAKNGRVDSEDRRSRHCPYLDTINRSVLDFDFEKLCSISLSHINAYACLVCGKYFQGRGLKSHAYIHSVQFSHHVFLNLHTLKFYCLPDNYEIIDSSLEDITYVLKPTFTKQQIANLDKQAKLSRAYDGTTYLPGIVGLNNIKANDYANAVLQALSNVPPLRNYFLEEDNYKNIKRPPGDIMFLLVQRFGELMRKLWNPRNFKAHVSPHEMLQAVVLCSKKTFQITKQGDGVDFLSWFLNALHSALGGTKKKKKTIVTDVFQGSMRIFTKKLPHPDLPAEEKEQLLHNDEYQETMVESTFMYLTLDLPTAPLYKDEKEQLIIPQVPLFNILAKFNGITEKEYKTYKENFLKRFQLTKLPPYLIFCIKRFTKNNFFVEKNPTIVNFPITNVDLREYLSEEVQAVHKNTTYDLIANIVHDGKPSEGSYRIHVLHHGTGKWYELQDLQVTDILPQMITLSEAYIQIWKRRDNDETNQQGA
Outline: as §1

USP4 = target: T4, USP4 (UniProt Q13107)
T4 sequence (whole entry): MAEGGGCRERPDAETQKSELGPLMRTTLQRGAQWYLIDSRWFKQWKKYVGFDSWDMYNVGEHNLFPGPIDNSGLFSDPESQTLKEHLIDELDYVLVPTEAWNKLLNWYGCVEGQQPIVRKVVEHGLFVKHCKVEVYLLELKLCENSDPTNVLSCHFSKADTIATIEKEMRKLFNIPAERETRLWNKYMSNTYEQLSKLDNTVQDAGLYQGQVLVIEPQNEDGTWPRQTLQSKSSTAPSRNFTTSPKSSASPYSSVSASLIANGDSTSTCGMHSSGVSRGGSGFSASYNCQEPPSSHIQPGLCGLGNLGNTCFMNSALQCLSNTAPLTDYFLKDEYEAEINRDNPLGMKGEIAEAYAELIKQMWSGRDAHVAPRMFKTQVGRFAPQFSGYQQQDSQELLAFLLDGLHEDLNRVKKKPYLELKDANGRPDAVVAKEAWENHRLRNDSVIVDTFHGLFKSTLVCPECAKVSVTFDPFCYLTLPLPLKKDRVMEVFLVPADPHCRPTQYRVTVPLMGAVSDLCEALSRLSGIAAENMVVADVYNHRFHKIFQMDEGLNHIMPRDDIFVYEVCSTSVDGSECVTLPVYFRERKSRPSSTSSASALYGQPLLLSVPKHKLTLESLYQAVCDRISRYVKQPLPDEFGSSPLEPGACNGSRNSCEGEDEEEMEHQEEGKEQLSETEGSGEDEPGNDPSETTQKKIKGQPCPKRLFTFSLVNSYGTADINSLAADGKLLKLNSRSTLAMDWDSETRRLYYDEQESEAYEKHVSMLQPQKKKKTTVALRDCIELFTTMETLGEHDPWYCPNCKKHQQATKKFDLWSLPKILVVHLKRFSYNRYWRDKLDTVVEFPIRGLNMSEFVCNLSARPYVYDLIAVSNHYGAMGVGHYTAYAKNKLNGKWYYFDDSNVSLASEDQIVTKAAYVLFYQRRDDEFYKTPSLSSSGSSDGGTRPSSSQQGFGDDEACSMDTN
Outline: as §1

Measured: log2 ratio of Biotin-Ahx-Ub-VS probe labelling

Cl.Cn1nc2c(c1CNC(=O)CCl)CCCC2
inactive: USP34 -0.177 | USP36 -0.0094 | USP38 0.0557 | USP39 0.242 | USP4 0.0436
